Sampled rows, rich in hits. Any-hit rate of the full collection: about 3%.
GCN5L2 inh = inhibitors of human GCN5L2 histone acetyltransferase. hit rate 0.21% among 390,000. Potency, µM (series often up to 58.9 µM), inactives show at the top dose activity change, negative = inhibition, most hits filed as inhibitors. AID 504327. GCN5L2 HAT assay, ThioGlo1 CoA-SH fluorescence; note: % is set by controls: 0 for no effect and ±100 for the full control effect
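ThioGlo1-coupled HAT assay: 20nM GCN5L2, 70uM acetyl-CoA, 75uM H3(1-25) peptide, pH 7.5. Fluorescence read at 340/540nm at start and after 20 min at room temperature.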
USP1 inh = blocks the human USP1/UAF1 deubiquitinase complex | O94782 | recombinant USP1/UAF1, Ub-Rhodamine cleavage fluorescence | Potency, µM (series often up to 57.1 µM), without a hit: at the highest dose activity change, negative = inhibition, hits mostly inhibitors | hit rate 0.23% among 390,000 | AID 743255; note: % is set by controls: 0 for no effect and ±100 for the full control effect; nearly all actives have a fitted effect of over 60% in size
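High-throughput fluorogenic screen: 1nM USP1/UAF1 complex, Ub-Rho substrate 150nM final, 50mM HEPES pH 7.8 with 0.5mM EDTA, 0.1 mg/ml BSA, 1mM TCEP and 0.01% Tween-20.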
PLK1 PBD inh = blocks phosphopeptide binding to human PLK1 polo-box domain. hit rate 2.8% among 360,000. Potency, µM, for inactives: max response, negative = inhibition, usual class: inhibitors. Plk1 PBD binding of FITC phosphopeptide, fluorescence polarization; note: series mostly up to about 57 µM; % is set by controls: 0 for no effect and ±100 for the full control effect; nearly all actives have a fitted effect of over 65% in size
Target sequence (P53350 whole entry, looked up, the tested form may be a part): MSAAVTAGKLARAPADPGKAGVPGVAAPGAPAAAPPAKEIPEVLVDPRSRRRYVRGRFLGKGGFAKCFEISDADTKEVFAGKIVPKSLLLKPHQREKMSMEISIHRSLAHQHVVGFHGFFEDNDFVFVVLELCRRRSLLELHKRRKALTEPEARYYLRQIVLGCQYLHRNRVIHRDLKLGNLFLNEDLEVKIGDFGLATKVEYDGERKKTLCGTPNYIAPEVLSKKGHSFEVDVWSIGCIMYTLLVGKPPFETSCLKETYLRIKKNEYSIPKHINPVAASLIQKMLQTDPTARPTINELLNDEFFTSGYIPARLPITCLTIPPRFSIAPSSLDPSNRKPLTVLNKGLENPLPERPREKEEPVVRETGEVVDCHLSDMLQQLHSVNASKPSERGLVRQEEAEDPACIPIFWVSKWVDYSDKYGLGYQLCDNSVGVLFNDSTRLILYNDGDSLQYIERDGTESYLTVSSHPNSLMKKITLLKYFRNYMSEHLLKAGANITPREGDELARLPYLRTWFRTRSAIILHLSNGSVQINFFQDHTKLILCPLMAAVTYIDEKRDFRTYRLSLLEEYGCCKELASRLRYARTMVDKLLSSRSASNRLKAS
VDR inhibitor = inhibitors of human vitamin D receptor; P11473; hit rate 0.93% among 400,000; Potency, µM, for inactives: max response, negative = inhibition, usual class: inhibitors; VDR-SRC2-3 peptide fluorescence polarization, 2 h; AID 504847; note: % is set by controls: 0 for no effect and ±100 for the full control effect
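Reagent solutions, kept cold and dark, are dispensed first; compounds are then pinned in at 23 nl, plates briefly spun, and incubated 2 h at ambient temperature. Inhibition of VDR–SRC2-3 peptide binding is read by fluorescence polarization.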
TSG101-PTAP inh = blocks PTAP/TSG101 interaction to inhibit HIV-1 budding; 340,000 tested, under 10 active; Fluorescence polarization, FITC-PTAP peptide / Tsg101 binding; Potency, µM (series often up to 115 µM), inactives show top-dose activity change, negative = inhibition, hits mostly inhibitors; Q99816; active = well fitted inhibition curve with a large enough effect in the main read-out, with a control signal flat, not every such curve was filed as active; inconclusive = small, poorly fitted or top-dose-only effect, or effect the other way, or a change in a side signal; inactive = no such curve, though single readings can be large or run the other way; note: % of control where 0% means no effect
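Compounds were pin-transferred onto Tsg101 binding domain (10 uM final) in HEPES pH 7.5 buffer, then FITC-PTAP peptide was added at 50 nM final. After 20 min at RT, polarization reported peptide displacement across a qHTS concentration series.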
* = called active by the depositor; ? = inconclusive; . = no result shown; ! = not active in a repeat. Unless noted, calls come from the whole dose curve; as a rule, active = well fitted curve in the direction sought with a large enough effect; inconclusive = small, poorly fitted or top-dose-only effect, or another doubt; inactive = no such curve, though single readings can be large; an effect the other way counts as inactive or inconclusive. Potency is the fitted concentration of half-maximal effect.

SMILES	GCN5L2 inh	USP1 inh	PLK1 PBD inh	VDR inhibitor	TSG101-PTAP inh
CCOc1ccc(-c2cc3c(=O)n(CC(=O)NCc4ccccc4)ccn3n2)cc1	0.7%	-22.5%	.	-0.5%	.
CCOc1cc(N2CCOCC2)c(OCC)cc1NC(=O)Cc1ccccc1OC	28.2µM*	-6.4%	0.6%	-6.9%	0.4%
CCCCCCNC(=O)N[C@@H](C(=O)NCCC[C@H]1CN2C(=NC[C@@H]2Cc2ccccc2)N1CCc1cccc(OC)c1)C(C)C	39.8µM*	-20.2%	1.5µM*	?	1.2%
COc1ccc(-c2cc(=O)c3cc(OCC(=O)OC(C)C)ccc3o2)cc1	10.7%	-18.5%	.	6.1%	.
Cc1cc(C)nc(SCC(=O)O)n1	-5.3%	-11.6%	-5.7%	-14.6%	-2.8%
O=C(N/N=C/c1ccc(N2CCCCC2)o1)c1ccccc1[N+](=O)[O-]	-10.6%	-13.6%	-26.5%	39.8µM*	-2.6%
C=CCn1c(=O)c(CCC(=O)Nc2ccc(N3CCOCC3)cc2)nc2cc(C(F)(F)F)ccc21	1.7%	-20.2%	21.2µM*	-25.7%	-5.5%
CCn1c(CC2C(=O)N(C)c3ccccc32)nc2ccccc2c1=O (stereo unspecified)	-4.8%	-19.9%	.	10.0%	.
COc1ccc(CNC(=O)Cn2ncc3c(=O)oc4ccc(C)cc4c32)c(OC)c1	-6.5%	-7.8%	.	2.5%	.
O=C(O)CCn1c2c(c3ccccc31)C[C@H](NS(=O)(=O)c1ccc(F)cc1)CC2	3.3%	.	.	.	.
C=C1CC[C@@H]2[C@](C)(CO)[C@H](O)CC[C@@]2(C)[C@@H]1C/C=C1/C(=O)OCC1O (stereo partly specified)	.	-10.5%	-4.5%	3.5%	0.9%
COCCn1c(C)cc(O)c(C(c2ccccc2Cl)N2CCN(c3ccccc3)CC2)c1=O (stereo unspecified)	0.0%	-31.5%	.	0.1%	.
CCCn1c(=O)c2sccc2n2c(CCCC(=O)Nc3ccc(Oc4ccccc4)cc3)nnc12	-19.6%	-14.3%	.	-1.5%	.
Nc1c(N=Nc2ccc(-c3ccc(N=Nc4cc(S(=O)(=O)O)c5ccccc5c4N)cc3)cc2)cc(S(=O)(=O)O)c2ccccc12	2.24µM*	.	.	28.2µM*	.
CN1CCC[C@@H]1Cc1c[nH]c2ccc(CCS(=O)(=O)c3ccccc3)cc12	-9.3%	.	.	-27.8%	.
O=C1NN(c2ccccc2)C(=O)/C1=C\c1ccccc1OCC(=O)N1CCOCC1	2.3%	-11.7%	21.2µM*	?	-5.1%
Cc1ncc(CO)c(/C=N/NC(=S)Nc2ccc(C(C)C)cc2)c1O	0.5%	-28.7%	11.9µM*	?	-3.6%
CCC(=O)Nc1ccc2c(c1)nc(CN1CCN(C(C)=O)CC1)n2C	31.6µM*	-8.9%	-10.3%	-3.0%	-9.7%
COCCn1c(CNC(=O)c2cccc(N(C)C)c2)nc2cccnc21	0.6%	-6.4%	.	6.9%	.
NC(=O)[C@H]1CCCN1C(=O)[C@H](Cc1cnc[nH]1)NC(=O)[C@@H]1CCC(=O)N1	-12.9%	.	.	-15.9%	.
COc1ccc(N2CSC3=C(C#N)C(c4cc(OC)ccc4OC)CC(=O)N3C2)c(OC)c1 (stereo unspecified)	?	?	3.77µM*	15.8µM*	0.5%
COc1ccc(-n2c(SCC(=O)NCC3CCCO3)nc3ccccc3c2=O)cc1Cl (stereo unspecified)	.	-26.2%	-0.9%	.	.
Cc1ccc(NC(=S)NNC(=S)Nc2ccc(C)cc2C)cc1	0.0%	-5.6%	10.6µM*	44.7µM*	0.2%
CC(C)=CCC/C(C)=C/C=C/C(C)=C/C=C/C(C)=C/C=C/C=C(C)/C=C/C=C(C)/C=C/C=C(\C)CCC=C(C)C	-14.5%	.	.	?	.
Cc1ccccc1NC(=O)c1sc2nc3c(cc2c1N)CCCC3	-10.1%	?	.	-5.5%	.
CCCC(=O)NC(NC1CCS(=O)(=O)C1)C(Cl)(Cl)Cl (stereo unspecified)	-2.3%	-19.3%	26.7µM*	-1.6%	-4.6%
O=C(COC(=O)/C=C/c1ccccc1[N+](=O)[O-])NC1CC1	0.0%	-10.0%	16.8µM*	70.8µM*	-0.6%
O=[N+]([O-])c1ccc(COc2ccccc2/C=N/O)cc1	-5.2%	-19.3%	4.8%	-7.1%	-10.6%
COCCN=C1NN=C(c2ccc(NC(C)=O)cc2)CS1	-12.1%	-15.2%	?	?	-1.1%
COc1ccccc1CNC(=O)c1cc2sccc2n1Cc1ccc(F)cc1	4.2%	-22.7%	.	89.1µM*	.
